Measurements from PubChem BioAssay (NCI).
The panel holds about 83,000 compounds, 20% with a hit somewhere; the sample as a whole holds those more often.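 Testing used 96-well plates and a 48-hour single-concentration exposure. Example: -40 means 40% of the starting cells died.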 A number with no mark means an inactive call. Active and inactive are the calls of the source. How the source made its calls: active means growth percent below 10; inactive means the rest.

Experiments:
Assay in all cases: NCI-60 one-dose screen, 48 h (100 = growth as untreated, 0 = no growth, -100 = all killed)
HCT-15 colon = details: 10 µM unless noted
SNB-75 CNS = details: 10 µM
SNB-19 CNS = details: 10 µM unless noted
U251 CNS = details: 10 µM unless noted
PC-3 prostate = details: 10 µM unless noted
SK-MEL-5 melanoma = details: 10 µM unless noted
UACC-62 melanoma = details: 10 µM unless noted
LOX IMVI melanoma = details: 10 µM unless noted
SK-MEL-28 melanoma = details: 10 µM unless noted
SK-MEL-2 melanoma = details: 10 µM unless noted
EKVX NSCLC = details: 10 µM unless noted
SN12C renal = details: 10 µM unless noted
UO-31 renal = details: 10 µM unless noted
TK-10 renal = details: 10 µM unless noted
CAKI-1 renal = details: 10 µM unless noted
A498 renal = details: 10 µM unless noted
CCRF-CEM leukemia = details: 10 µM unless noted
MOLT-4 leukemia = details: 10 µM unless noted
ACHN renal = details: 10 µM unless noted

Row | SMILES | growth (HCT-15 colon) | growth (SNB-75 CNS) | growth (SNB-19 CNS) | growth (U251 CNS) | growth (PC-3 prostate) | growth (SK-MEL-5 melanoma) | growth (UACC-62 melanoma) | growth (LOX IMVI melanoma) | growth (SK-MEL-28 melanoma) | growth (SK-MEL-2 melanoma) | growth (EKVX NSCLC) | growth (SN12C renal) | growth (UO-31 renal) | growth (TK-10 renal) | growth (CAKI-1 renal) | growth (A498 renal) | growth (CCRF-CEM leukemia) | growth (MOLT-4 leukemia) | growth (ACHN renal)
1 | S=C1CC(=S)NC(=S)N1 | 116% | 92.5% | 96.1% | 103% | 107% | 105% | 100% | 94.6% | 108% | 107% | 107% | 96.1% | 88% | 110% | 101% | 90.2% | 105% | 95.3% | 
2 | O=C1Nc2ccc3c(c2/C1=C\c1cc2c(cc1Br)OCO2)OCO3 | 22.9% | -37.7% (active) | 42% | 13.4% | 16.6% | -19.9% (active) | 43.9% | -29.5% (active) | 19.4% | 42.4% | 37.3% | 26.7% | -15.9% (active) | -31.2% (active) | -25.7% (active) | 19.1% | 10% (active) | 35.7% | 11.4%
3 | COc1ccc(NC(=O)CSc2nc(-c3ccc(OC)c(OC)c3)cc(-c3cc(OC)c(OC)c(OC)c3)n2)cc1 | 100% | 76% | 91.3% | 105% | 88.6% | 88.7% | 92.2% | 97.1% | 108% | 89% | 108% | 93.9% | 35.4% | 96.8% |  | 99.8% | 101% | 84.8% | 
4 | COc1ccccc1CNCCCN1C(=O)c2ccc3c4c(ccc(c24)C1=O)C(=O)N(CCCNCCCCNCCCN)C3=O | -32.1% (active) | -79.7% (active) | -31.1% (active) | -51.8% (active) | -1.44% (active) | -99.3% (active) | -52% (active) | 1.41% (active) | -75.7% (active) | -54.6% (active) | -41% (active) | -32.8% (active) | -1.99% (active) | -10.1% (active) | 7.3% (active) | -58.1% (active) | -19.1% (active) | -28.4% (active) | 
5 | Cc1ccc(S(=O)(=O)C2=C3C(=C(c4ccccc4)c4ccccc43)CN(S(=O)(=O)c3ccc(C)cc3)C2)cc1 | 39% | 56.1% | 82.1% | 38.4% | 30.1% | 81.9% | 36.9% | -76.5% (active) | 88% | 36.8% | 77.9% | 55.3% | 32.3% |  |  | 87.5% | -7.65% (active) | -6.7% (active) | 43.3%
6 | C=C1CCC2C3(C)COC(c4ccc(N(C)C)cc4)OC3CCC2(C)C1C/C=C1/C(=O)OCC1O (stereo not given) | 57.6% | 73.8% | 85.9% | 51.1% | 9.17% (active) | 60.7% | 63.1% | 11.9% | 94.9% | 45.1% | 85.7% | 44.9% | 54.2% | 94.3% |  | 109% | -41.6% (active) | 37.7% | 79.3%
7 | Fc1ccc(Nc2ncnc3ccc(-c4cnc5[nH]ccc5c4)cc23)cc1Cl | 31.1% | -65.2% (active) | 40.7% | -68.2% (active) | 27.5% | 21% | 44.8% | -44.4% (active) | 57.4% | 29.9% | 14.8% | -14.2% (active) | -73.8% (active) |  |  | 77.4% | 40% | 45.6% | -66.7% (active)
8 | CN(C)CCCC(C#N)c1ccccc1 (stereo not given) | 103% | 88.5% | 103% | 105% | 99.1% | 108% | 102% | 103% | 119% | 109% | 118% | 101% | 104% | 100% | 117% | 107% | 105% | 91.6% | 
9 | COc1ccc(C2=CC(c3cc(OC)c(OC)c(OC)c3)NC(=O)N2)cc1OC (stereo not given) | 27.5% | 2.17% (active) | 38.1% | 21.1% | 51% | 18.5% | 44.5% | 7.04% (active) | 40% | 20.7% | 35.5% | 23.7% | 22.8% | 12.8% | 5.82% (active) | 19.3% | 6.59% (active) | 17.9% | 
